Assay outcomes deposited in PubChem BioAssay by Broad Institute.
YB-1 expression: YB-1 expression inhibition | U2OS, qRT-PCR YB-1 vs CDIP delta delta Cp, 16 h; stronger effect = higher value; zero = DMSO, each unit about twofold | delta delta Cp (YB-1 minus CDIP) (concentration not given with the values) | 30,000 compounds, 0.37% hits;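 active means delta delta Cp rounded down to an integer at or above 3, about 3 SD of DMSO wells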;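 further: higher means less YB-1 transcript or more CDIP transcript relative to DMSO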
ROS inducer: raises reactive oxygen species in U2OS cancer cells | U2OS ROS induction, H2DCF-DA fluorescence | 46,000 compounds, 2% hits | ROS induction (% of piperlongumine), % at 10 µM; in the data active means ROS induction above about 79%, passing the limit was not always enough; inconclusive means no clear call, values can overlap the other calls
MITF inhib: MITF inhibition; inhibition, % (no concentration beside the values); TRPM1 promoter luciferase, luminescence, 24 h; 37,000 compounds, 0.28% hits; in the data active means inhibition above about 85%; inconclusive means no clear call, values can overlap the other calls; inactive means below about 68%;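 further: human melanocyte line stably carrying TRPM1 promoter luciferase reporter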
PD-1 reverse act: activators reversing PD-1 mediated T-cell inhibition | primary human CD4 T cells, PD-L1 beads, CellTiter-Glo 96 h | activation, % (concentration not given with the values) | 29,000 tested, under 10 active | AID 2316; call rule not given here
NOMO-1 viab: STK33 inhibitor candidate reducing NOMO-1 cell viability; inhibition, % (test concentration not listed); NOMO-1 AML viability, CellTiter-Glo luminescence, 72 h; 37,000 compounds, 7.5% hits; in the data active means inhibition above about 80%; inconclusive means no clear call, values can overlap the other calls
Hits are given with their value; . = inactive; ? = inconclusive; / = not tested or not shown. This excerpt belongs to a sample that is enriched for hits.

SMILES	YB-1 expression	ROS inducer	MITF inhib	PD-1 reverse act	NOMO-1 viab
C[C@H]1CN([C@@H](C)CO)C(=O)Cc2cc(NS(=O)(=O)c3ccc(Cl)cc3)ccc2O[C@H]1CN(C)Cc1ccc(-c2ccccc2)cc1	.	.	.	.	111
C[C@H]1CN([C@@H](C)CO)C(=O)Cc2cc(NC(=O)Nc3ccc4c(c3)OCO4)ccc2O[C@@H]1CN(C)CC1CCCCC1	.	.	.	.	92
C[C@H]1CN([C@@H](C)CO)C(=O)c2cccc(NC(=O)NC3CCCCC3)c2O[C@@H]1CN(C)S(=O)(=O)c1ccc(Cl)cc1	.	.	.	.	.
C[C@@H]1CN([C@H](C)CO)C(=O)Cc2cc(NC(=O)Nc3ccc(C(F)(F)F)cc3)ccc2O[C@H]1CN(C)Cc1ccc2c(c1)OCO2	.	.	.	/	.
CC(C)NC(=O)Nc1ccc2c(c1)CC(=O)N([C@H](C)CO)C[C@H](C)[C@H](CN(C)CC1CCCCC1)O2	.	.	.	/	.
COc1ccccc1NC(=O)Cn1cc(C(=O)c2ccccc2F)c2ccccc21	/	.	.	.	.
N#CC1=C(N)N(c2sc3c(c2C#N)CCCC3)C2=C(CCC2)C1(C(F)(F)F)C(F)(F)F	/	205	/	/	/
Cc1ccc2c(c1)c1nnc(SCCN3CCOCC3)nc1n2C	/	.	.	.	.
O=C1O[C@@H](c2ccccc2)[C@@H](c2ccccc2)N2[C@@H](c3ccc(OCCO)cc3)[C@]3(C(=O)Nc4ccc(C#CCCO)cc43)[C@@H](C(=O)NC[C@H](O)c3ccccc3)[C@H]12	.	.	/	/	/
C[C@@H]1CN([C@@H](C)CO)C(=O)c2cc(NC(=O)Nc3cccc4ccccc34)ccc2O[C@@H]1CN(C)CC1CCCCC1	.	.	.	.	118
CCN(CC)C(=O)Cn1cc(SCC(=O)N2CCCCC2)c2ccccc21	/	.	/	/	/
C[C@H](CO)N1C[C@H](C)[C@@H](CN(C)S(=O)(=O)c2ccc(Cl)cc2)Oc2ccc(N(C)C)cc2C1=O	.	.	.	.	.
COc1ccccc1C1C(C(=O)c2sc(C)nc2C)C(=O)C(=O)N1CCCN1CCOCC1 (configuration not stated)	/	.	.	.	.
Cc1ccc(-c2noc(CN(C(=O)c3ccccc3-c3ccccc3)C(C)C)n2)cc1	/	/	.	/	87
C[C@@H]1CN([C@H](C)CO)C(=O)c2cc(NS(=O)(=O)c3ccccc3)ccc2O[C@H]1CN(C)Cc1ccc(C(=O)Nc2ccccc2N)cc1	.	.	.	.	.
O=S(=O)(c1ccc(Cl)cc1)N1CCc2ccccc21	.	87	.	.	120
COc1cc(/C=N/NC(=O)c2cccc(C(=O)NO)c2)c(Br)cc1O	.	.	/	/	/
C=CCN1C(=O)C(Cc2ccc(O)cc2)NC1=S (configuration not stated)	/	.	/	/	/
C[C@H]1CN([C@@H](C)CO)C(=O)c2cc(NS(C)(=O)=O)ccc2O[C@H]1CN(C)Cc1ccc(C(=O)Nc2ccccc2N)cc1	.	.	.	.	.
C[C@H](CO)N1C[C@H](C)[C@H](CN(C)CC2CCCCC2)Oc2ccc(NC(=O)Nc3ccccc3)cc2CC1=O	.	.	.	/	106
Cc1ccc(N(Cc2ccco2)C(=O)c2cccc(S(=O)(=O)N(C)C)c2)cc1	/	137.7	.	.	.
CCOC(=O)c1cc(C)nc(Sc2ccccc2NC(=O)c2cccc(C(F)(F)F)c2)c1C#N	.	.	.	.	114.2
C[C@@H]1CN([C@H](C)CO)C(=O)c2cc(NC(=O)CCCCCC(=O)Nc3ccccc3N)ccc2O[C@@H]1CN(C)Cc1ccc(Oc2ccccc2)cc1	.	.	/	/	/
C[C@@H]1CN([C@H](C)CO)C(=O)c2cccc(NC(=O)c3nc4ccccc4s3)c2O[C@@H]1CN(C)Cc1ccc(Cl)c(Cl)c1	.	.	.	.	.
COc1ccc(S(=O)(=O)Nc2cccc3c2O[C@@H](CN(C)Cc2ccc(Oc4ccccc4)cc2)[C@H](C)CN([C@@H](C)CO)C3=O)cc1	.	.	.	.	.
C[C@@H]1CN([C@@H](C)CO)C(=O)c2cccc(NS(=O)(=O)c3ccc(Cl)cc3)c2O[C@@H]1CN(C)Cc1ccc(Oc2ccccc2)cc1	.	.	.	.	88
Cc1c(NC(=O)CN(c2cccc(Br)c2)S(C)(=O)=O)cccc1[N+](=O)[O-]	/	.	.	.	.
O=C(Nc1ccccc1)c1ccc(CSc2nnc(-c3ccncc3)n2-c2ccccc2)cc1	/	109	.	.	.
